Experimental data as given in PubChem BioAssay.
The source made the active and inactive calls.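 How the source made its calls, unless noted: active means inhibition of the reporter signal at or above 50%; inactive means inhibition below 50%.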

What was measured:
[1] = inhibitors of TNFa-induced NFkB p65 translocation, primary screen, imaging, HUVEC, MLSMR starter and 10KST1 sets (AID 438;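 active means inhibition above 20% together with a positive visual image hit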;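 further: compound added about 3h40 before a 20 min TNFalpha stimulation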;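 on inhibition: signal is the nuclear over cytoplasmic p65 intensity ratio per well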); settings: HUVEC TNFa-induced p65 nuclear translocation; cell count: measured here: nuclei count (cytotoxicity indicator), at 2.08 µM; inhibition: at 2 µM, stronger effect = higher value, 0% TNFa-plus-vehicle, 100% no-TNFa wells
[2] = reduction of polyQ htt aggregates in cells – imaging, exon1htt(103Q)mCFP cells, high-content imaging, primary screen (AID 483;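 active means visual image review flags a hit and inhibition of aggregation exceeds 20%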;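 further: compound exposure lasted 3 days before fixation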;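 on nuclei count: percent of the per-plate median nuclei count of sample wells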); settings: exon1htt(103Q)mCFP cell line, aggregate imaging, at 2 µM; inhibition of aggregation: stronger effect = higher value; nuclei count: measured here: cell count, toxicity
[3] = endothelial E-selectin expression blockers – imaging, HUVEC, immunofluorescence, MLSMR starter and 10KST1 sets, primary screen (AID 487;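 active means visually confirmed hit in the image check and inhibition above 20%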;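 on inhibition: signal is fraction of cell area covered by stained E-selectin grains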;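 on nuclei count: 100% = median nuclei count of all wells on the same plate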); settings: HUVEC TNFalpha-induced E-selectin immunofluorescence imaging, at 2 µM; inhibition: stronger effect = higher value; nuclei count: measured here: cell number, toxicity
[4] = target: Voltage-gated potassium channel subunit beta-2 (Rattus norvegicus) (UniProt P62483); test: inhibitors of rat Kvbeta2 reductase activity – biochemical, NADPH fluorescence, primary screen (AID 622;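 active means fluorescence slope higher than the sample average by over 3 SD, cut at about -0.22 in these data, passing the limit was not always enough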;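 further: slope of raw intensity against log time taken from 70 to 1610 s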); settings: recombinant KvBeta, 4-cyanobenzaldehyde reduction, at 10 µM, stronger effect = higher value
[5] = target: Voltage-gated potassium channel subunit beta-2 (Rattus norvegicus) (UniProt P62483); test: enhancers of rat Kvbeta2 NADPH turnover – biochemical, NADPH fluorescence, primary screen (AID 623;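 active means NADPH fluorescence slope more negative than the mean of all samples by about 3 SD, 99.7% confidence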;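 further: fluorescence intensity change per second fitted from 20 to 320 s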); settings: Recombinant KvBeta, NADPH fluorescence decrease slope, 10 min; at 10 µM; stronger effect = lower value
[6] = target: Alpha-2C adrenergic receptor (Homo sapiens) (UniProt P18825); test: compounds altering alpha2C-coupled GIRK flux – cell-based, HEK293 alpha2C/GIRK1/2, thallium flux, primary screen (AID 624;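 active means fluorescence slope after compound addition differing from the mean of all screened samples at 99.7% confidence, in either direction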;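 further: slope of fluorescence ratio to pre-addition baseline per second over 15 to 24 s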); settings: thallium flux BTC fluorescence, at 10 µM, actives lie on both sides
[7] = blockers of RIG-like receptor reporter activation – cell-based, Sendai virus stimulus, luciferase, 10K MLSCN set, TLR/RLR signaling modifier project, primary screen (AID 602276;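 active means inhibition at or above 50% at 10 µM; inactive means inhibition below 50%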;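 further: firefly luciferase from ISG56 promoter only with Renilla not read in this screen; 0% = Sendai virus plus DMSO and 100% = medium plus DMSO without virus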); settings: HEK293 RL24 IRF3 luciferase reporter, at 10 µM, stronger effect = higher value
[8] = TLR3 IRF3 reporter activation blockers – cell-based, poly I:C stimulus, luciferase, 10K MLSCN set, primary screen (AID 602277); settings: HEK293-TLR3 RL24 IRF3 luciferase reporter, at 10 µM, stronger effect = higher value

Sequence of Voltage-gated potassium channel subunit beta-2 (Rattus norvegicus) (P62483 whole entry, looked up): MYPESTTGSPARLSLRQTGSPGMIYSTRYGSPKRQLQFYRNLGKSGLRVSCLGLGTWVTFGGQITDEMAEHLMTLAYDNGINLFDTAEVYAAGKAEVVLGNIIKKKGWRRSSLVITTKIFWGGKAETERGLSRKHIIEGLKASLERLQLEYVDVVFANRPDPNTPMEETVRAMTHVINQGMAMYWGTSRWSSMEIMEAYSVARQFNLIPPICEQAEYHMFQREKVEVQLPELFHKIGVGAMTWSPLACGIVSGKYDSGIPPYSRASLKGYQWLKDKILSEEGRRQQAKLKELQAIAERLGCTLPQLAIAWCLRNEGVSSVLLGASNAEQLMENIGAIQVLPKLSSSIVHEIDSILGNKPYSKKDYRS
Sequence of Alpha-2C adrenergic receptor (Homo sapiens) (P18825 whole entry, looked up): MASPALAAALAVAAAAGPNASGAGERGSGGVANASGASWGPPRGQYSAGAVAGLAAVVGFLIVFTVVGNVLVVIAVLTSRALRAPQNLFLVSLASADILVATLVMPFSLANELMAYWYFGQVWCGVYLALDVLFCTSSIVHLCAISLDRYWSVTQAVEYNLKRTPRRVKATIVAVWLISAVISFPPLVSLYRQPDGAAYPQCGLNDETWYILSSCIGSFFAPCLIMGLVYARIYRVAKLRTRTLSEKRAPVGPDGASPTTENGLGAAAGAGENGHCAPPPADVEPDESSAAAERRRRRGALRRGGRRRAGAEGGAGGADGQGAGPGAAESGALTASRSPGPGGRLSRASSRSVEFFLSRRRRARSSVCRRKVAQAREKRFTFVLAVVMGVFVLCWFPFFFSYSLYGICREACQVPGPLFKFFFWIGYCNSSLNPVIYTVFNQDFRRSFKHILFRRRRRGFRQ

O=C(C1CCN(c2nnc(-n3cccc3)s2)CC1)N1CCN(Cc2ccc3c(c2)OCO3)CC1
cell count [1]: 707
inhibition [1]: -9.2% (inactive)
inhibition of aggregation [2]: -39.4% (inactive)
nuclei count [2]: 115%
inhibition [3]: -56.3% (inactive)
nuclei count [3]: 113%
fluorescence slope [4]: -0.593 (inactive)
NADPH fluorescence slope [5]: -2e-05 (inactive)
slope [6]: 0.00596 (inactive)
inhibition [7]: -2.25% (inactive)
inhibition [8]: -31.5% (inactive)

Cc1cccc(NC(=O)CC2NC3CCCCC3NC2=O)c1 (centres undefined)
cell count [1]: 384
inhibition [1]: -4.8% (inactive)
inhibition of aggregation [2]: -8.2% (inactive)
nuclei count [2]: 81%
inhibition [3]: 6.9% (inactive)
nuclei count [3]: 106%
fluorescence slope [4]: -0.358 (inactive)
NADPH fluorescence slope [5]: -2.9e-05 (inactive)
slope [6]: 0.00297 (inactive)
inhibition [7]: 13.5% (inactive)
inhibition [8]: 14.2% (inactive)

COc1ccc2c(c1)C1(Nc3ccccc3-c3nc4ccccc4n31)C(=O)N2 (centres undefined)
cell count [1]: 240
inhibition [1]: 5.7% (inactive)
inhibition of aggregation [2]: 11.7% (inactive)
nuclei count [2]: 78%
inhibition [3]: 13.2% (inactive)
nuclei count [3]: 110%
fluorescence slope [4]: -0.493 (inactive)
NADPH fluorescence slope [5]: -4.6e-05 (inactive)
slope [6]: 0.00486 (inactive)
inhibition [7]: 17.4% (inactive)
inhibition [8]: 36.3% (inactive)

CC(C)(C)c1ccc2c(c1)OCC(C(=O)O)O2 (centres undefined)
cell count [1]: 448
inhibition [1]: 2% (inactive)
inhibition of aggregation [2]: -7.2% (inactive)
nuclei count [2]: 110%
inhibition [3]: 14.6% (inactive)
nuclei count [3]: 90.7%
fluorescence slope [4]: -0.547 (inactive)
NADPH fluorescence slope [5]: 5.5e-05 (inactive)
slope [6]: 0.00589 (inactive)
inhibition [7]: -8.63% (inactive)
inhibition [8]: 4.32% (inactive)

O=C(CSc1nc2ccccc2nc1SCC(=O)N1CCOCC1)N1CCOCC1
cell count [1]: 473
inhibition [1]: 7.6% (inactive)
inhibition of aggregation [2]: 11.3% (inactive)
nuclei count [2]: 93.3%
inhibition [3]: -239% (inactive)
nuclei count [3]: 115%
fluorescence slope [4]: -0.354 (inactive)
NADPH fluorescence slope [5]: -4.2e-05 (inactive)
slope [6]: 0.00548 (inactive)
inhibition [7]: 9.88% (inactive)
inhibition [8]: 27.5% (inactive)

CC1CCCC(N2CCN(C(=O)c3ccc(F)cc3)CC2)C1 (centres undefined)
cell count [1]: 625
inhibition [1]: -1.3% (inactive)
inhibition of aggregation [2]: -15.5% (inactive)
nuclei count [2]: 106%
inhibition [3]: -53.4% (inactive)
nuclei count [3]: 114%
fluorescence slope [4]: -0.581 (inactive)
NADPH fluorescence slope [5]: -4.9e-05 (inactive)
slope [6]: 0.00721 (inactive)
inhibition [7]: 2.84% (inactive)
inhibition [8]: 43.9% (inactive)

CCOCCCNC(=O)c1cc2sc(Cl)cc2n1CC
cell count [1]: 449
inhibition [1]: 17.9% (inactive)
inhibition of aggregation [2]: -1.1% (inactive)
nuclei count [2]: 89.7%
inhibition [3]: -80.9% (inactive)
nuclei count [3]: 100%
fluorescence slope [4]: -0.531 (inactive)
NADPH fluorescence slope [5]: -9.5e-05 (inactive)
slope [6]: 0.00603 (inactive)
inhibition [7]: 34.7% (inactive)
inhibition [8]: 19.5% (inactive)

COc1ccccc1N(C)S(=O)(=O)c1ccc(C(=O)NC2=NCCS2)cc1
cell count [1]: 458
inhibition [1]: 10.9% (inactive)
inhibition of aggregation [2]: 9.8% (inactive)
nuclei count [2]: 95.4%
inhibition [3]: -38% (inactive)
nuclei count [3]: 110%
fluorescence slope [4]: -0.598 (inactive)
NADPH fluorescence slope [5]: -2.8e-05 (inactive)
slope [6]: 0.00655 (inactive)
inhibition [7]: 2.13% (inactive)
inhibition [8]: 12% (inactive)

CN(C)Cc1cn(CCC(=O)O)c2ccccc12
cell count [1]: 331
inhibition [1]: 5.3% (inactive)
inhibition of aggregation [2]: -18.2% (inactive)
nuclei count [2]: 90.8%
inhibition [3]: 9.1% (inactive)
nuclei count [3]: 103%
fluorescence slope [4]: -0.481 (inactive)
NADPH fluorescence slope [5]: 4.3e-05 (inactive)
slope [6]: 0.00704 (inactive)
inhibition [7]: -16.1% (inactive)
inhibition [8]: 19.4% (inactive)
